Screening results from PubChem BioAssay.
MCF10A rerep – A quantitative high throughput screen for small molecules that induce DNA re-replication in MCF 10a normal breast cells | MCF 10A DNA re-replication, Hoechst nuclear intensity, 48 h | Potency, µM (series often up to 46.1 µM), without a hit: at the top dose activity, positive = re-replication, actives largely listed as activators | actives 2.9% (n = 350,000); further: potency means the concentration at half of the fitted maximal effect; % of control where 0% means no effect; nearly all actives have a fitted effect of over 50% in size
DT40 TDP1 CPT – qHTS for Inhibitors of human tyrosyl-DNA phosphodiesterase 1 (TDP1): qHTS in cells in presence of CPT; actives 12% (n = 420,000); chicken DT40 Tdp1-/-;hTDP1 cells + 20 nM CPT, ATP luminescence, 48 h; AID 686979, 2013; Potency, µM (top dose mostly 46.2 µM), without a hit: at the top dose activity change, negative = growth inhibition, actives largely listed as inhibitors; further: potency means the concentration at half of the fitted maximal effect; on the % scale 0 is the no-effect control and ±100 the full control effect; nearly all actives have a fitted effect of over 55% in size
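Chicken DT40 Tdp1-/- cells stably complemented with human TDP1 were seeded at 400 cells/well in medium containing 20 nM camptothecin, exposed to pin-transferred compounds, and grown at 37 °C for at least 48 hr. Viability was read as ATP luminescence.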
TDP1 cell noCPT – qHTS for Inhibitors of human tyrosyl-DNA phosphodiesterase 1 (TDP1): qHTS in cells in absence of CPT. DT40 Tdp1-/- hTDP1 cells, no CPT, ATP luminescence, 48 h. Potency, µM (series often up to 46.2 µM), inactives show top-dose activity change, negative = growth inhibition, hits mostly inhibitors. actives 15% (n = 420,000). AID 686978, 2013; further: potency means the concentration at half of the fitted maximal effect; on the % scale 0 is the no-effect control and ±100 the full control effect; nearly all actives have a fitted effect of over 55% in size
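Growth of hTDP1-complemented DT40 Tdp1-knockout cells is measured by ATP luminescence after at least 48 hr compound exposure at 37 °C, with DMSO substituting for the 20 nM CPT used in the parallel screen.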
BCR signal inh – qHTS Assay to Find Inhibitors of Chronic Active B-Cell Receptor Signaling | ABC-DLBCL IkBa-CBG/CBR reporter, luminescence ratio, 4 h | actives 0.05% (n = 340,000) | Potency, µM (top dose mostly 46.1 µM), inactives show top-dose activity change, negative = inhibition, usual class: inhibitors; active means well fitted inhibition curve with a large enough effect in the signal ratio, with a control signal flat, not every such curve was filed as active; inconclusive means small, poorly fitted or top-dose-only effect, or effect the other way, or a change in a side signal; the % refers to the signal ratio;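 further: potency means the concentration at half of the fitted maximal effect; plate controls were basal doxycycline-induced cells for no effect and cells given 10 µM MG132 for full effect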
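Concentration-response series (up to 46 uM) were applied to TMD8 dual-reporter cells for 4 h at 37C with doxycycline. Green/red ratio, after filter-overlap correction, defined %Activity; red signal alone was normalised to basal cells and zero luminescence.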
SW480 rereplic – A quantitative high throughput screen for small molecules that induce DNA re-replication in SW480 colon adenocarcinoma cells. SW480 DNA re-replication, Hoechst DNA content imaging, 48 h. Potency, µM (series often up to 46.1 µM), without a hit: at the highest dose re-replication activation, most hits filed as activators. actives 1.8% (n = 340,000). AID 624297, 2012; further: potency means the concentration at half of the fitted maximal effect; % of control where 0% means no effect; nearly all actives have a fitted effect of over 55% in size
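Quantitative HTS format with DMSO vehicle controls; 48 hr drug incubation at 37 C, then 40 min Hoechst staining and scanning imager measurement at 405 nm excitation.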
IL1B secr inh – qHTS for Inhibitors of Inflammasome Signaling: IL-1-beta AlphaLISA Primary Screen. THP-1 LPS/ATP IL-1B secretion, AlphaLISA, 16 h; active compounds read low. actives 4.7% (n = 360,000). activity change, % at 57.5 µM; in the data active means activity change below about -50%; inconclusive means mostly about -30% to -49%; further: on the % scale 0 is the no-effect control and ±100 the full control effect
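Secreted IL-1B measured by AlphaLISA bead assay after 16 h compound exposure of THP-1 cells; compounds (final up to 57.5 uM) added 1 h before LPS (250 ng/mL) and ATP (1.25 mM) stimulation; lower signal means less secretion.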
* marks the source's active call; other numbers are inactive results; ? = inconclusive; · = no result shown. In the library only some 19% were active in any assay of this set; here they are far more common. Unless noted, the call rests on the fitted dose curve; in most records, active means well fitted curve in the direction sought with a large enough effect; inconclusive means small, poorly fitted or top-dose-only effect, or another doubt; inactive means no such curve, though single readings can be large; an effect the other way counts as inactive or inconclusive.

SMILES	MCF10A rerep	DT40 TDP1 CPT	TDP1 cell noCPT	BCR signal inh	SW480 rereplic	IL1B secr inh
O=c1[nH]c2cc3c(cc2cc1C(c1nnnn1C1CCCC1)N1CCSCC1)OCCO3 (centres undefined)	8%	23µM*	18µM*	0%	2%	-16
Cc1ccc(C)c(Nc2nc(-c3cccnc3)cs2)c1	15%	?	?	-12%	-7%	-81*
CCOc1ccccc1N(C)C(=O)c1c2c(nc3ccccc13)C(=O)N(C1CCCCC1)C2	·	16µM*	?	·	·	·
Cc1ccc(NC(=O)CSc2nccn(-c3ccc4c(c3)OCCO4)c2=O)cc1	8%	23µM*	18µM*	?	3%	-12
C[C@@H]1CCCCO[C@H](CN(C)Cc2ccc(C(=O)O)cc2)[C@@H](C)CN([C@H](C)CO)C(=O)c2cc(N(C)C)ccc2O1	·	-17%	-8%	·	·	-6
COc1cc(NC(=O)COc2cc3oc(=O)cc(C)c3cc2Cl)cc(OC)c1OC	-7%	8.2µM*	5.8µM*	-7%	2%	-16
O=c1oc2ccccc2n1CSc1nc2ccccc2s1	15%	-27%	13µM*	-1%	5%	32
COc1ccc(Cc2nc3ccc(C(=O)NCc4cc(Br)ccc4OC)cc3o2)cc1	·	?	-25%	·	·	·
Cc1ccc(-c2nc(CSc3nc4ccccc4c(=O)n3CCO)cs2)cc1	?	?	16µM*	?	0%	-10
CCCCc1ccc(N/C(N)=N/c2nc(C)cc(C)n2)cc1	?	?	5.2µM*	16%	?	·
O=C(O)Cc1cccc(-c2cc(CCCCCCc3ccc(O[C@H]4O[C@H](CO)[C@@H](O)[C@H](O)[C@@H]4O)c(-c4cccc(CC(=O)O)c4)c3)ccc2O[C@H]2O[C@H](CO)[C@@H](O)[C@H](O)[C@@H]2O)c1	·	2%	9%	·	·	·
COc1cc(/C=C/c2nc(C#N)c(N3CCN(C)CC3)o2)cc(OC)c1OC	·	8.2µM*	8.2µM*	·	·	·
CN1CCN(C(=S)c2ccc(-c3cccc([N+](=O)[O-])c3)o2)CC1	18%	-28%	23µM*	-6%	-2%	-23
O=C(COc1ccccc1F)Nc1ccccc1OCc1cc(=O)n2ccccc2n1	·	13%	-16%	·	·	·
Cc1ccc(C(=O)CC2(O)C(=O)N(Cc3ccc4c(c3)OCO4)c3ccccc32)cc1 (centres undefined)	7%	?	?	-1%	11%	-11
CCN(c1cccc(C)c1)S(=O)(=O)c1ccc2c(c1)N(C(C)=O)CCS2	13%	?	-19%	4%	-12%	51
NC1=NC(=O)/C(=C\c2ccc(-c3ccccc3[N+](=O)[O-])o2)S1	·	11µM*	?	·	·	·
O=C1c2oc3ccccc3c(=O)c2C(c2ccc(O)cc2)N1Cc1ccc2c(c1)OCO2 (centres undefined)	·	0%	-21%	6%	·	·
N#Cc1c(C(F)(F)F)cc(-c2cccs2)nc1SCC(=O)Nc1ccccc1F	·	-28%	?	·	·	·
Cc1cccc(CS(=O)(=O)CC2Nc3ccc(C(=O)NCc4ccccc4Cl)cc3NC2=O)c1 (centres undefined)	·	8.2µM*	?	?	·	·
COc1ccc(CCNC(=O)COC(=O)c2cc(Cl)nc(Cl)c2)cc1	6%	-1%	1%	1%	-10%	-1
Cc1nn(Cc2c(F)c(F)c(F)c(F)c2F)c(C)c1NC(=O)c1cccc(COc2ccc(Cl)cc2)c1	20%	10µM*	7.3µM*	6%	10%	-6
CCOC(=O)C1(C)CCCN(C(=O)c2c(F)cccc2F)C1 (centres undefined)	·	-14%	-9%	·	·	9
O=c1[nH]nnc2c1ncn2C1OC(CO)C(O)C1O (centres undefined)	·	?	?	·	·	7
O=C(Nc1ccncc1)Nc1ccncc1	-9%	-19%	?	?	-5%	29
SMILES	MCF10A rerep	DT40 TDP1 CPT	TDP1 cell noCPT	BCR signal inh	SW480 rereplic	IL1B secr inh
O=S(=O)(c1ccccc1)N1N=C(c2cccs2)CC1c1ccc(F)cc1 (centres undefined)	0%	?	?	15%	?	-3
Cc1ccc(CN2CCN(Cc3cn[nH]c3-c3cccc(F)c3)CC2CCO)o1 (centres undefined)	-21%	-2%	-1%	-21%	0%	36
NC(CO)c1csc(Nc2ccc(C(=O)c3ccccc3)cc2)n1 (centres undefined)	·	-2%	?	·	·	?
CC1CCN(Cc2c(C(=O)N/N=C/c3ccc(C(F)(F)F)cc3)nnn2-c2nonc2N)CC1	?	?	?	8%	?	-5
CC1CC(C)CN(S(=O)(=O)c2ccc(C(=O)NCc3ccc4c(c3)OCO4)cc2)C1 (centres undefined)	7%	16µM*	?	21%	11%	0
CCC(Cn1nnc2ccccc2c1=O)NC(=O)Nc1cccc(Cl)c1 (centres undefined)	·	-19%	?	·	·	·
CC(C)CC(NS(=O)(=O)OCC(Cl)(Cl)Cl)c1ccccc1 (centres undefined)	?	?	16µM*	?	-1%	-20
Cc1cc(Cn2nc(-c3ccccc3)cc2C(=O)NCC2CC2)on1	?	-21%	-10%	1%	-2%	-12
Cc1onc(-c2c(Cl)cccc2Cl)c1C(=O)Nc1nc(C(C)(C)C)cs1	?	?	23µM*	?	?	?
COc1ccc(-c2ccc(N(C)C)cc2)cc1[C@H]1[C@@H]2C=CCC[C@@]2(C)C(=O)N1Cc1ccccc1	17%	29µM*	21µM*	8%	?	-24
O=C(Nc1ccc(N2CCOCC2)c(S(=O)(=O)Nc2ccccc2Cl)c1)c1ccccc1	5%	?	?	0%	-1%	-2
Cc1ccccc1S(=O)(=O)N(C)C[C@@H]1OCc2cnnn2CCCC(=O)N([C@@H](C)CO)C[C@H]1C	·	-8%	-7%	·	·	4
Cc1cc(C)c(S(=O)(=O)c2cccc(Br)c2C)c(Cl)n1	0%	-21%	1%	?	-6%	-6
Cc1cccc(C)c1N=Nc1c(C)cc(O)cc1C	?	13%	-26%	?	?	-89*
Cc1ccccc1Nc1cc(C(=O)NC2CCCCC2)c2ccccc2n1	·	?	21µM*	·	·	·
CCc1cccc(NC(=O)C2CCCN2S(=O)(=O)c2ccccc2C(F)(F)F)c1 (centres undefined)	8%	?	21µM*	?	-7%	13
Cc1cc(=O)n2nc(N3CCC(C(=O)Nc4ccc(Br)c(C)c4)CC3)sc2n1	·	15µM*	-29%	·	·	·
Cc1ccc(NC(=O)C2CCN(S(=O)(=O)c3c(C)noc3/C=C/c3ccco3)CC2)nc1	?	?	18µM*	-8%	6%	0
